For part of these data: Potency and affinity values are given separately.
Assays:
Staphylococcus aureus = assay: Antibacterial activity against Staphylococcus aureus MRSA ATCC 43300 (CO-ADD:GP_020); MIC in CAMBH media using NBS plates, by Resazurin F(560/590); type: functional; settings: Concentration 20 uM, ASSAY_TEST Inhibition of Bacterial Growth, detection method Resazurin, Fluorescence (ex560/em590), MEDIA CAMHB, plate type 384well, CORNING #3640, time 18 hr
Acinetobacter baumannii = assay: Antibacterial activity against Acinetobacter baumannii ATCC 19606 (CO-ADD:GN_034); MIC in CAMBH media using NBS plates, by Resazurin F(560/590); type: functional; settings: Concentration 20 uM, ASSAY_TEST Inhibition of Bacterial Growth, detection method Resazurin, Fluorescence (ex560/em590), MEDIA CAMHB, plate type 384well, CORNING #3640, time 18 hr
Escherichia coli = assay: Antibacterial activity against Escherichia coli ATCC 25922 (CO-ADD:GN_001); MIC in CAMBH media using NBS plates, by Resazurin F(560/590); type: functional; settings: Concentration 20 uM, ASSAY_TEST Inhibition of Bacterial Growth, detection method Resazurin, Fluorescence (ex560/em590), MEDIA CAMHB, plate type 384well, CORNING #3640, time 18 hr
Klebsiella pneumoniae = settings: Concentration 20 uM; ASSAY_TEST Inhibition of Bacterial Growth; detection method Absorption (OD600); MEDIA CAMHB; plate type 384well; NBS; CORNING #3640; time 18 hr
Candida albicans = settings: 20 µM
Cryptococcus neoformans = settings: Concentration 20 uM; ASSAY_TEST Inhibition of Fungal Growth; detection method Resazurin; Absorption (OD600-OD570); plate type 384well; NBS; CORNING #3640

Row | Structure (SMILES) | Inhibition (Staphylococcus aureus) | Inhibition (Acinetobacter baumannii) | Inhibition (Escherichia coli) | Inhibition (Klebsiella pneumoniae) | Inhibition (Candida albicans) | Inhibition (Cryptococcus neoformans)
1 | CC1=C(c2ccccc2)C=NNCC1=O | 7.06% | -11.86% | 19.62% | 15.54% | 3.87% | -8.22%
2 | Cc1nc2ccnn2c(O)c1CCc1ccccc1 | 8.7% | -8.36% | 1.1% | 10.44% | 5.45% | -6.6%
3 | N#CC1=C(Nc2ccccc2Cl)SC(c2ccncc2)NC1=O (stereo not given) | -1.66% | 6.04% | -3.11% | 12.56% | 4.49% | -0.15%
4 | CC(=C/c1ccccc1)/C=C1/NC(=S)NC1=O | 2.65% | 4.35% | -0.7% | 10.87% | 2.17% | -5.48%
5 | O=S1(=O)CCC(N(/N=C/c2ccco2)c2ccccc2)C1 (stereo not given) | 6.29% | -4.36% | -3.36% | 6.93% | -2.37% | -1.06%
6 | CCOc1ccc(NC(=O)c2cc3ccccc3cc2O)cc1 | -0.31% | -4.15% | -2.29% | 2.5% | 7.38% | -4.09%
7 | O=C(O)c1ccccc1C(=O)Nc1ccccc1[N+](=O)[O-] | 3.12% | 5.2% | 12.47% | 12.98% | 4.76% | -12.04%
8 | COc1ccc2c(c1)C(=O)C1NC(=O)NC(=O)C1(Br)N2 (stereo not given) | 19.24% | -10.78% | 15.57% | 4.36% | -1.05% | -13.08%
9 | Cn1c([N+](=O)[O-])cnc1N1CCN(c2nncs2)C1=O | 0.67% | -10.23% | 2.52% | 15.88% | 1.82% | -10.17%
10 | Nc1nc(=S)ss1 | 5.79% | -17.7% | 2.29% | 13.54% | 3.85% | -5.25%
11 | Clc1nc2nc3n(c2nc1Cl)CCC3 | 9.08% | 6.51% | 0.57% | 2.17% | 3.01% | -9.39%
12 | CC(C)C(=O)c1ccc(O)c(O)c1 | -0.55% | -3.52% | -12.2% | 9.02% | 3.31% | 21.92%
13 | O=C1c2ccccc2C(=Cc2cccnc2)c2ccccc21 | 8.79% | -7.39% | 6.86% | 10.23% | 9.01% | -9.38%
14 | Cn1ncc2c(Nc3ccccc3Cl)nc(Nc3ccccc3Cl)nc21 | 12.86% | -3.35% | -7.44% | 23.76% | 8.17% | -4.25%
15 | COc1cccc(/C=C2\CCc3ccccc3C2=O)c1 | 5.14% | -13.61% | 8.53% | 8.43% | 9.78% | -15.01%
16 | N#Cc1ncc(Cl)c2ccccc12 | -8.29% | -4.37% | -2.85% | 7.91% | 0.23% | -7.62%
17 | CCCCCc1cc(O)nc(S)n1 | 5.4% | -7.23% | 3.05% | 2.8% | 1.05% | -4.11%
18 | Cc1ccc(Nc2c(O)ncnc2O)cc1C | -23.26% | -4.13% | -16.23% | 1.1% | 0.31% | 16.78%
19 | CCCNC(=O)c1ccccc1C(=O)NC1(C(=O)NCCC)CCCC1 | 14.23% | 6.45% | 3.42% | 12.55% | -0.46% | -3.84%
20 | COc1cc(CC(=O)C(=O)O)oc(=O)c1 | 12.14% | 6.41% | -2.06% | 12.51% | 3.8% | -8.52%
21 | O=C(O)C1CCC(=O)N1C(=O)OCc1ccccc1 (stereo not given) | 2.22% | -12.76% | 8.61% | 12.18% | -1.6% | -3.17%
22 | COc1cc(C2NC(=O)C(C#N)=C(Nc3cccc(C)c3)S2)ccc1O (stereo not given) | 16.64% | 5.33% | 14.44% | 11.49% | 1.94% | -8.18%
23 | O=C(O)C1OCC2(CO1)COC(C(=O)O)OC2 (stereo not given) | 10.92% | -13.06% | 10.47% | 3.27% | 1.43% | -1.34%

Row | Structure (SMILES) | Inhibition (Staphylococcus aureus) | Inhibition (Acinetobacter baumannii) | Inhibition (Escherichia coli) | Inhibition (Klebsiella pneumoniae) | Inhibition (Candida albicans) | Inhibition (Cryptococcus neoformans)
24 | CC(=O)Nc1nc(C)c(CCCOc2ccc([N+](=O)[O-])cc2)c(O)n1 | 4.87% | 9.03% | 5.24% | 2.35% | 3.22% | -1.34%
25 | CCn1c2ccccc2c2cc(NC(=O)Nc3ccc([N+](=O)[O-])cc3C)ccc21 | 15.43% | 8.35% | 6.19% | 0.72% | 18.4% | 0.49%
26 | CSc1nc(O)c(Nc2cccc(Cl)c2)c(O)n1 | 7.02% | 14.23% | -1.67% | 7.49% | 0% | 16.48%
27 | Nc1ccc(N/C(S)=N/c2ccccc2)cc1 | 15.05% | 4.29% | 7.29% | 5.43% | 1.8% | -4.63%
28 | Cc1c2cnccc2c(C)c2c1c1ccccc1n2CCOC(=O)c1ccccc1 | -1.71% | 14.72% | 4.49% | 5.61% | 22.1% | -19.42%
29 | COc1ccccc1NC(=O)Nc1cc(C(C)C)ccc1C | 13.43% | 2.93% | -1.81% | -0.93% | 0.16% | -4.04%
30 | CC(=O)OCC1OC(COC(C)=O)(c2ccc(C)cc2)C(OC(C)=O)C1OC(C)=O (stereo not given) | -7.68% | -11.43% | 15.38% | 10.58% | -0.8% | -5.49%
31 | O=c1c2ccccc2ncn1-c1ccc(Cl)cc1 | 11.71% | -18.47% | 12.96% | 4.73% | 3.91% | -12.39%
32 | CN(CC(=O)O)Cc1oc(CO)cc(=O)c1O | 10.58% | -10.6% | 6.09% | 19.22% | 0.31% | -9.52%
33 | CC(=O)O[C@H]1CC[C@@]2(C)[C@@H](CC[C@@H]3[C@@H]2CC(=O)[C@@]2(C)[C@H]3C[C@@H]3CC(C)=CC(=O)[C@@H]32)C1 | 25.43% | -5.19% | 14.73% | 18.64% | 2.5% | -9.27%
34 | Cc1ccc2c(c1)sc1nncn12 | 15.32% | -15.79% | 12.68% | 5.69% | -0.75% | -11.46%
35 | Cn1cnc([N+](=O)[O-])c1N=C(N)N | -12.1% | -2.18% | 11.15% | 7.43% | -4.73% | 1.78%
36 | CN1C(=C=Cc2cc(I)c(O)c(I)c2)C(C)(C)c2ccccc21 | 20.66% | 1.84% | 10.92% | 7.2% | 6.34% | 5.51%
37 | CN(C)CCCN1c2ccc3ccccc3c2Sc2cccc(Cl)c21 | -10.96% | 0.47% | 9.47% | 8.34% | 0.69% | 12.55%
38 | Cn1c2c(sc1=O)CCC2 | 14.81% | -10.92% | 5.93% | 16.07% | 2.06% | -0.94%
39 | Cc1nc(S)nc(O)c1CCC1OCCO1 | 13.84% | -2.91% | 10.14% | -2.98% | -0.82% | -7.17%
40 | FC(F)(F)c1cccc(-c2nc3nc(Cl)c(Cl)nc3[nH]2)c1 | -14.72% | 9.89% | 3.39% | 6.13% | 4.41% | 33.54%
41 | COC(=O)C1=C(C)NC(C)=C(C(=O)OC)C(N2C(=O)CCC2=O)C1 (stereo not given) | 18.88% | 6.44% | 0.27% | 9.26% | 2.3% | -2.75%
42 | O=C1c2ccccc2C(=O)c2c1cccc2-n1nnc2ccccc21 | 8.87% | -5.95% | 13.14% | 0.02% | 0.12% | -17.13%
43 | CN(C)c1ncnc2c1ncn2-c1ccccc1 | -6.98% | -8.04% | 0.85% | 6.41% | 1.36% | -5.49%
44 | O=C(NCc1ccco1)Nc1cccc([N+](=O)[O-])c1 | 14.39% | 8.34% | -1.12% | 10.94% | 3.5% | -10.49%
45 | COc1ccc(NC(=O)c2cc3ccc4c5ccccc5[nH]c4c3cc2O)cc1 | 16.09% | 5.56% | 1.69% | 7.19% | -5.12% | 1.29%
